# Bioassay records: PubChem BioAssay, The Scripps Research Institute Molecular Screening Center
# pPAFAH inh – pPAFAH enzyme inhibitors, primary screen, biochemical, fluorescence polarization, human. Platelet-activating factor acetylhydrolase (Homo sapiens), Q13093. recombinant pPAFAH, FP-rhodamine probe fluorescence polarization. inhibition, % at 3.39 µM. actives 1.5% (n = 330,000). AID 463082, 2010;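 active = inhibition above the mean inhibition across the screen plus 3 SD, cut at about 25% in these data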;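 also: inhibitors block binding of the rhodamine activity-based probe so polarization drops; 0% = enzyme with DMSO and 100% = wells lacking pPAFAH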
# Target sequence (Q13093 whole entry, looked up): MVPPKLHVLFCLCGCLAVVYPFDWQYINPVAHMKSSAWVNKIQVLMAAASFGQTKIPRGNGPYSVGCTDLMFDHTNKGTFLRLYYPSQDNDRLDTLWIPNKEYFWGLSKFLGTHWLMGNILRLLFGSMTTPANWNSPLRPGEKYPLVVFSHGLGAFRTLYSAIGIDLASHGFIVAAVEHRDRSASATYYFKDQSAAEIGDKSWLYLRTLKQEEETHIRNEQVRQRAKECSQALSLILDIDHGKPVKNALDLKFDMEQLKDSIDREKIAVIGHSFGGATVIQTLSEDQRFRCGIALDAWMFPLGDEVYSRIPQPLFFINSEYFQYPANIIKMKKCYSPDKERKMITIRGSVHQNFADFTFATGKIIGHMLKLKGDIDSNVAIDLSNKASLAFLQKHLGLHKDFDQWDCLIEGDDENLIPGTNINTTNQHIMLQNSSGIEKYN
# PAFAH2 FP inh – PAFAH2 enzyme inhibitors, primary screen, biochemical, fluorescence polarization, human. inhibition, % at 3.39 µM. recombinant PAFAH2, FP-rhodamine activity probe. actives 0.99% (n = 340,000). Platelet-activating factor acetylhydrolase 2, cytoplasmic (Homo sapiens), Q99487;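 active = inhibition above the mean over all tested compounds plus 3 SD, cut at about 30% in these data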;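 also: inhibitors block probe labeling of enzyme so polarization drops; 0% = enzyme with DMSO and 100% = wells lacking PAFAH2 protein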
# Fam108B counter – mouse Fam108B serine hydrolase inhibitors, primary screen, counter-screen for RBBP9 inhibitor project, biochemical, fluorescence polarization; inhibition, % at 9.51 µM; actives 0.33% (n = 300,000); recombinant Fam108B, FP-Rh probe fluorescence polarization; AID 1947, 2009;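 active = inhibition above the screen mean inhibition plus 3 SD, computed separately per campaign, cut at about 18% in these data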;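 also: inhibitors lower polarization as less probe binds the enzyme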
# PAFAH1B3 FP inh – PAFAH1B3 enzyme inhibitors, primary screen, biochemical, fluorescence polarization, human. Platelet-activating factor acetylhydrolase IB subunit alpha1 (Homo sapiens), Q15102. recombinant PAFAH1B3, FP-rhodamine probe. inhibition, % at 3.39 µM. actives 0.28% (n = 340,000);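 active = inhibition above the screen-wide average of all tested compounds plus 3 SD, cut at about 25% in these data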;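 also: 0% = enzyme with DMSO only and 100% = wells lacking PAFAH1B3 protein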
# PAFAH1B2 FP inh – PAFAH1B2 enzyme inhibitors, primary screen, biochemical, fluorescence polarization, human; Platelet-activating factor acetylhydrolase IB subunit alpha2 (Homo sapiens), P68402; recombinant PAFAH1B2, FP-rhodamine activity probe; inhibition, % at 3.39 µM; actives 1.2% (n = 340,000);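 active = inhibition above the mean of all tested compounds plus 3 SD, cut at about 24% in these data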;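 also: 0% = enzyme with DMSO and 100% = wells lacking PAFAH1B2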
# PME-1 primary – PME-1 inhibitors via competitive probe labeling, primary screen, biochemical, fluorescence polarization, FP-Rh probe, HTS | Protein phosphatase methylesterase 1 (Homo sapiens), Q9Y570 | recombinant PME-1 | inhibition, % at 5.9 µM | actives 0.53% (n = 320,000) | AID 2130, 2009;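 active = inhibition above the campaign mean of all compounds plus 3 SD, cut at about 26% in these data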;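 also: competitive labeling of PME-1 active site by serine hydrolase directed probe; 0% = PME-1 with DMSO and 100% = wells lacking PME-1 enzyme; inhibitors block probe labeling so polarization falls and inhibition rises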
# pPAFAH FP conf – pPAFAH (PLA2G7) enzyme inhibitors, confirmation, biochemical, fluorescence polarization, human; shares compounds with pPAFAH inh; recombinant pPAFAH, FP-Rh probe fluorescence polarization; inhibition, % at 3.39 µM; actives 72% (n = 2,300); AID 463230, 2010;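 active = mean inhibition of the triplicate above the hit cutoff set for the earlier primary screen, cut at about 25% in these data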;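 also: 0% = enzyme with DMSO and 100% = wells lacking pPAFAH enzyme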
# * hit, by the source's call; nt = no result given. Compounds with a hit are over-represented: about 2.8% of the library has one in this group of screens.
SMILES,pPAFAH inh,PAFAH2 FP inh,Fam108B counter,PAFAH1B3 FP inh,PAFAH1B2 FP inh,PME-1 primary,pPAFAH FP conf
CCN1CCN(c2oc(-c3ccccc3C)nc2S(=O)(=O)c2ccccc2)CC1,nt,-4,nt,6,6,nt,nt
Cc1cc(C(=O)N/N=C/c2ccc([N+](=O)[O-])o2)c(C)o1,42*,1,6,8,-1,3,7
Cc1ccc(C(=O)N[C@H](C(=O)OCc2nnc(-c3ccccc3)o2)C(C)C)cc1,2,6,1,2,7,-5,nt
Cc1cc(C(=O)COC(=O)C2=COCCO2)c(C)n1-c1ccccc1,11,13,nt,11,7,nt,nt
Cc1cc(NC(=O)c2ccc(C)c(C)c2)no1,4,0,-4,2,3,4,nt
CCOC(=O)c1c(C)[nH]c(C)c1S(=O)(=O)N(C)CC(=O)Nc1ccccc1,38*,2,-4,4,1,10,4
CSc1nnc(-c2sc(-c3ccccc3)nc2C)n1C,3,-1,-2,4,-5,-1,nt
O=C(COc1ccccc1F)NC12CC3CC(CC(C3)C1)C2,-3,0,-1,-2,7,-6,nt
O=C(CN1CCN(C(C(=O)Nc2ccc(F)cc2)c2ccccc2)CC1)NC1CC1 (configuration not stated),3,9,nt,1,2,1,nt
C[C@H](CO)N1C[C@H](C)[C@@H](CN(C)C(=O)Nc2ccc(C(F)(F)F)cc2)Oc2ccc(NS(=O)(=O)c3ccccc3)cc2C1=O,76*,2,nt,0,4,nt,68*
O=C(COC(=O)c1cccc([N+](=O)[O-])c1)NC1CCCC1,17,9,-3,6,1,6,nt
CS(=O)(=O)c1ccc(C(=O)OCC(=O)Nc2cccnc2Cl)cc1[N+](=O)[O-],-1,12,nt,4,-5,nt,nt
Nc1ncnc2c1c(-c1ccc(Oc3ccccc3)cc1)cn2C1CCCC1,39*,-3,0,4,-7,-6,38*
O=c1cc(CN2CCN(S(=O)(=O)c3ccccc3[N+](=O)[O-])CC2)nc2sccn12,5,4,-3,6,0,-1,nt
COc1cc(CCc2ccccc2)c(C(=O)O)c(O)c1C/C=C(/C)CCC=C(C)C,72*,18,nt,10,23,nt,59*
CNc1ccc(Br)cc(C(=O)/C=C/c2ccc(OC)cc2)c1=O,43*,16,10,9,8,13,13
O=C1NC(=Nc2ccc(O)cc2)S/C1=C\C=C\c1ccco1,53*,8,17,10,1,17,14
O=S(=O)(Nc1ccc2c(c1)nc1n2CCN(Cc2ccccc2)C1)c1ccc(F)cc1,35*,-3,-5,3,6,-19,12
CC1=C/C(=C\c2ccc(Br)o2)C(=O)O1,3,4,3,-2,-5,-4,nt
Cc1cc(C(=O)CCl)c(C)n1CCc1ccccc1,54*,nt,-1,nt,nt,-2,4
O=C(CSC1=NS(=O)(=O)c2ccccc2N1)Nc1cccc(F)c1,2,5,-1,15,0,-2,nt
CCOC(=O)C1(CCc2ccccc2)CCN(Cc2cc(OC)c(OC)cc2OC)CC1,0,1,0,3,-2,0,nt
O=[N+]([O-])c1ccc(N=Nc2c(Cl)cc(O)cc2Cl)cc1,46*,15,17,16,15,24,39*
CCN(c1ccccc1)S(=O)(=O)c1ccc(OC)c(OC)c1,2,-4,3,0,9,-1,nt
CCn1c(SCc2nc3sc(C(=O)O)c(C)c3c(=O)[nH]2)nc2ccccc21,48*,16,5,43*,12,12,47*
SMILES,pPAFAH inh,PAFAH2 FP inh,Fam108B counter,PAFAH1B3 FP inh,PAFAH1B2 FP inh,PME-1 primary,pPAFAH FP conf
CCOCC(=O)Nc1ccc(C)c(Cl)c1,1,-29,-4,7,3,-4,nt
CC(=NNC(=S)N1CC2CCC(CC2)C1)c1ccncn1,nt,9,nt,4,1,nt,nt
NC(=O)CCC(NC(=O)c1ccc(Cl)cc1)C(=O)NCCc1ccc2c(c1)OCCO2 (configuration not stated),nt,3,nt,5,5,nt,nt
COC(=O)CSc1cc(C(=O)c2nccn2C)c2ccccc2n1,43*,0,1,5,-1,-3,22
CC(=O)Nc1ccc(NC(=O)COC(=O)c2ccc(Cl)nc2)cc1,nt,1,nt,7,0,nt,nt
COc1ccccc1C(C)NC(=O)c1ccc(S(=O)(=O)NCc2ccco2)cc1 (configuration not stated),0,2,nt,5,7,nt,nt
c1ccc(-c2cc(CSc3nc4ccccc4[nH]3)on2)cc1,-13,-3,6,1,5,-25,nt
O=c1[nH]nc(CNc2ccc(O)cc2)c2ccccc12,59*,15,8,17,8,45*,-6
O=C1c2ccccc2C(=O)c2cc(S(=O)(=O)Nc3ccccc3)ccc21,37*,18,5,11,6,24,34*
O=C(NCCO)c1ccc(Cl)c(Cl)c1,0,-4,5,3,-6,3,nt
O=C(NCCO)c1ccc2nc(-c3ccco3)c(-c3ccco3)nc2c1,39*,31*,14,40*,19,0,11
COC(=O)c1ccccc1NC(=O)COC(=O)/C=C/c1cccs1,1,17,nt,-1,1,nt,nt
COc1ccc(COC(=O)c2cc([N+](=O)[O-])ccc2N2CCOCC2)cc1F,43*,-2,3,2,-1,5,8
CC(=O)Nc1ccc(S(=O)(=O)Nc2nc3ccccc3nc2Nc2ccc(N)cc2)cc1,38*,11,8,12,3,9,11
O=C(NCCc1ccccc1)c1ccc2nc(-c3ccco3)c(-c3ccco3)nc2c1,60*,8,11,21,5,30*,37*
COc1ccc(Br)cc1/C=c1\sc2nc(-c3ccco3)nn2c1=O,44*,0,-6,-5,-6,-17,20
O=Cc1nc(-c2ccc(Cl)cc2)n2ccccc12,71*,4,1,-5,-2,-6,4
CCc1ccc(NC(=O)Nc2cc(C(=O)NCC3CCCO3)ccc2N2CC3CC(C2)c2cccc(=O)n2C3)cc1 (configuration not stated),87*,18,6,6,0,-1,94*
